In PubChem BioAssay (Tox21):
Records with an inconclusive call do not appear. A call without a number means that no potency is given here. Active and inactive are the calls of the source. Calls come from the whole dose curve; as a rule, active = well fitted cell-killing curve with a large enough effect in the repeat runs; inconclusive = weak or mixed curves, or effect the other way; inactive = flat fitted curve, though single readings scatter.

Assays:
[1] = cAMP Responsive Elements (CRE) small molecule agonists, cell-based qHTS assay: qHTS cell viability counter screen (AID 2060914); note: potency is the fitted concentration of half-maximal effect;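 note: viability read after 3 h of compound exposure; nearly all actives have a fitted effect of over 50% in size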
In short: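 HEK 293T CRE-bla; DMEM + 10% dialyzed FBS, 25 mM HEPES; 18 h pre-incubation; compound 3 h, 37 °C/5% CO2; CellTiter-Glo added after reporter read; luminescence after 30 min RT.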

[2] = cAMP Responsive Elements (CRE) small molecule antagonists, cell-based qHTS assay: qHTS cell viability counter screen (AID 2060913); note: nearly all actives have a fitted effect of over 40% in size
In short: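 CRE-bla HEK293T cells were seeded in assay medium with 10% dialyzed FBS, incubated 18 hrs at 37 C, then exposed to compounds plus 0.25 uM final NKH477 for 3 hrs. Viability was read by CellTiter-Glo luminescence after 30 min, in the same wells.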

Row | SMILES | Potency [1] | Potency [2]
1 | Cc1cccc(O)c1N | inactive | 
2 | CC(C)(C)C(=O)/C=C/c1ccc(Cl)cc1 | inactive | inactive
3 | CCCCCCCCCCCCOCCOCCOCCOCCOCCOCCOCCOCCOCCO | 29.8 µM (active) | 
4 | O=C(CCC1CCN(Cc2ccccc2)CC1)c1ccc2c(c1)NCCCC2 | inactive | inactive
5 | Cc1cc(=O)[nH]c(=O)[nH]1 | inactive | inactive
6 | Cc1cn([C@H]2C[C@H](F)[C@@H](CO)O2)c(=O)[nH]c1=O | inactive | 
7 | Cc1cc(C2CCCCC2)n(O)c(=O)c1 | inactive | 
8 | CN(C)CCC=C1c2ccccc2CCc2ccccc21 | inactive | inactive
9 | CCc1ccc(O)c(OC)c1 | inactive | 
10 | CCN(CCCCOC(=O)c1ccc(OC)c(OC)c1)C(C)Cc1ccc(OC)cc1 (stereo not drawn) | inactive | 
11 | CCCCC(CC)COC(=O)CCCCC(=O)OCC(CC)CCCC (stereo not drawn) | inactive | inactive
12 | CCCC(=O)OCCC(C)C | inactive | 
13 | O=C(O)c1cc(Cl)cc(Cl)c1 | inactive | inactive
14 | CCOc1ncc(F)c(=O)[nH]1 | inactive | inactive
15 | CC(=O)Nc1cccc(O)c1 | inactive | inactive
16 | Cc1occc1S | inactive | inactive
17 | O=C(c1ccccc1)c1ccccc1 | inactive | inactive
18 | CC1(C)S[C@@H]2[C@H](NC(=O)Cc3ccccc3)C(=O)N2[C@H]1C(=O)O (tested in a mixture with another compound) | inactive | inactive
19 | O=[N+]([O-])c1ccc(O)cc1C(F)(F)F | inactive | 
20 | C=C(C)[C@@H]1CCC2=CC(=O)C[C@@H](C)[C@]2(C)C1 | inactive | inactive
21 | CCOC(=O)[C@@H](C)Oc1ccc(Oc2nc3ccc(Cl)cc3o2)cc1 | inactive | 
